Source: PubChem (several laboratories)
Shn3 3UTR inh: inhibitors of Schnurri-3 3'UTR reporter in osteoblasts; Clone20 osteoblast Shn3 3'UTR firefly luciferase, 24 h; inhibition, % at 12.5 µM; hit rate 0.52% among 360,000; AID 588674;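 active means mean inhibition of at least 75% with every replicate also reaching 75%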;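 further: 0% = median of neutral control wells and 100% = pilot-screen positive control compound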
Gli-Sufu block: Gli-Sufu pathway antagonism | Sufu-KO-LIGHT fibroblasts, Gli luciferase reporter luminescence | hit rate 0.74% among 340,000 | inhibition, % at 5 µM | AID 588413;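 active means inhibition above about 55%, limit read from the data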;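 further: 0% = DMSO-treated cells and 100% = wells with medium but no cells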
NR5A2 inv ag: inverse agonists of human LRH-1 (NR5A2) | O00482 | HEK293T StAR-luciferase reporter, LRH-1 transfected, 24 h | inhibition, % at 3.6 µM | hit rate 0.13% among 360,000 | AID 602396;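 active means inhibition above the mean inhibition of all tested compounds plus 3 SD, cut at about 73% in these data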;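 further: 0% = DMSO wells and 100% = reporter-only cells lacking LRH-1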
Target sequence (O00482 whole entry, looked up): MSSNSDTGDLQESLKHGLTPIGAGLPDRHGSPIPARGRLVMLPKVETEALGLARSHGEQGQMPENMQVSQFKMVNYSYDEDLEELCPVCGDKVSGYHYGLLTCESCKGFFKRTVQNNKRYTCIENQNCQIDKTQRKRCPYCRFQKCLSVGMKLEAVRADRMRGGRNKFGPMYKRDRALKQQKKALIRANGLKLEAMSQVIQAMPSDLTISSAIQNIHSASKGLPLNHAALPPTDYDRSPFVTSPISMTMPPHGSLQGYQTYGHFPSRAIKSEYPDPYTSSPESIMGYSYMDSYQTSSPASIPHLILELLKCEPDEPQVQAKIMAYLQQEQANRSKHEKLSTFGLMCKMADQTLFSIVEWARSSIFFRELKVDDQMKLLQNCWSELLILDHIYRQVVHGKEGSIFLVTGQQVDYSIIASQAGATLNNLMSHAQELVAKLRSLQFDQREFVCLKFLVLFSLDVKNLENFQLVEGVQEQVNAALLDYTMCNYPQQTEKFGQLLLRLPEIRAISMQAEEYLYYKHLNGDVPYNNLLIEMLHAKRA
SRC3 inh: human NCOA3 inhibition; HEK293 GAL4-SRC3 luciferase reporter, luminescence; inhibition, % at 3.6 µM; hit rate 0.17% among 360,000;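 active means inhibition above a per-campaign cutoff, the mean of all compounds plus 3 SD, cut at about 60% in these data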;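 further: 0% = DMSO-treated cells and 100% = gossypol-treated cells at 36 µM; higher means less SRC3-driven luciferase light from the GAL4 reporter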
SRC2 inh: human SRC2 (NCOA2) inhibition | inhibition, % at 9 µM | hit rate 0.17% among 370,000 | AID 651957 | HEK293 GAL4-SRC2 luciferase reporter, luminescence;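 active means inhibition above the mean inhibition of all tested compounds plus 3 SD, set per campaign, cut at about 52% in these data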;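 further: 0% = DMSO treated cells and 100% = cells given Gossypol at 36 µM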
SRC1 inh: inhibitors of human steroid receptor coactivator 1 (SRC1); Q15788; HEK293 GAL4-SRC1 luciferase reporter, luminescence; inhibition, % at 3.6 µM; hit rate 0.12% among 360,000;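 active means inhibition above the campaign mean plus 3 SD, with each screening campaign given its own cutoff, cut at about 60% in these data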;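 further: 0% = DMSO treated cells and 100% = gossypol at 36 µM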
Numbers without * were called inactive; i = inactive; x = no result given. Only some compounds are listed: those with a hit (about 1.1% of all), similar ones and a draw of the others.

SMILES	Shn3 3UTR inh	Gli-Sufu block	NR5A2 inv ag	SRC3 inh	SRC2 inh	SRC1 inh
CC(C)CNC(=O)OCc1cn(Cc2cc(F)ccc2F)nn1	x	x	x	x	-4	x
CCOc1ccc2[nH]c(C(=O)N/N=C/c3ccc(OC)cc3)cc2c1	4	8	8	-8	-10	-6
COc1ccc(C[C@@H]2OC3(C=CC(=O)C=C3)O[C@H]2Cc2ccc(OC)cc2)cc1	94*	18	56	-372	x	i
COc1ccc(-c2cc(C(=O)N3CCN(S(=O)(=O)c4ccccc4)CC3)[nH]n2)cc1	-12	-3	-37	-5	1	-19
CCOC(=O)N1CCN(C(=O)C[C@H]2C[C@@]3(C(=O)OC)C(=C[C@H](C4CCCC4)O[C@@H]3C)N(CCC3=CCCCC3)C2=O)CC1	x	x	x	x	4	x
Cc1cccc(NC(=O)C2CCCN(c3nnc(-n4cccc4)s3)C2)c1C (stereo unspecified)	x	x	x	x	22	x
Cc1ccc2nc(-c3ccncc3)c(Nc3ccccc3)n2c1	12	-1	-1	-13	3	-9
CCN(CC)c1ccc(/C=C2\SC(=O)N(C(C)C)C2=O)o1	97*	-32	-6	-3	x	-41
O=C(C#Cc1ccccc1)c1ccccc1	99*	x	6	19	-34	-6
CC(C)(C)OC(=O)NCCCCCc1cn([C@@H](CO)C(=O)NCCCCCCCCCCC(=O)N2CCN(C(=O)OC(C)(C)C)CC2)nn1	34	60*	48	72*	54*	53
O=c1ccc(N=Nc2ccccc2)ccc1O	-14	-9	1	-32	3	-9
COC(=O)[C@H](C)N(Cc1cn(Cc2ccccc2)nn1)S(=O)(=O)c1ccccc1Br	x	x	x	x	4	x
CN(C)c1ncnc2c1C(c1ccccc1)C(C)(C)O2 (stereo unspecified)	96*	-35	23	0	5	10
CCCCCCC#Cc1ccc2c(c1)COc1c3ccccc3nn1-2	90*	-35	-7	-22	-20	-18
Nc1nc(F)nc2c1ncn2[C@@H]1O[C@H](CO)[C@@H](O)[C@H]1O	96*	71*	102*	92*	69*	88*
COc1ccc(Nc2ncc(C(=O)N3CCC(C(N)=O)CC3)c3ccccc23)cc1	1	3	-11	-3	-23	-4
Oc1ccccc1C=NNC(=S)Nc1ccc(F)cc1	90*	-8	-70	-53	-23	-23
O=c1[nH]c(=O)n(C2C[C@H](O)[C@@H](CO)O2)cc1C(F)(F)F (stereo partly specified)	48	30	-29	73*	-6	75*
CC(C)CC(=O)/C=C/n1c(=S)oc2ccccc21	97*	8	-3	-5	-20	-4
COc1ccc(-c2cc(-c3nnc4sc(Cc5cccs5)nn34)[nH]n2)cc1	x	x	x	x	-8	x
CC(C)(C)c1ccc(Oc2ccc(NC(=O)C3CC=CCC3C(=O)O)cc2)cc1 (stereo unspecified)	0	-5	50	19	78*	4
Nc1ncc([N+](=O)[O-])c(N2CCCCCC2)n1	13	-26	27	54	44	65*
O=C(OCn1ncc(Cl)c(Cl)c1=O)c1cccc(C(F)(F)F)c1	97*	6	-4	-14	x	-11
Cc1ccc(NS(=O)(=O)c2ccc(-c3ccc(=O)[nH]n3)o2)cc1N(C)C	-17	-14	24	0	5	5
COc1ccc(CNC(=O)c2cccc3c(-c4cccnc4)coc23)cc1OC	88*	x	53	31	11	32
SMILES	Shn3 3UTR inh	Gli-Sufu block	NR5A2 inv ag	SRC3 inh	SRC2 inh	SRC1 inh
O=C(NCc1ccccc1)OCCN1C(=O)CCC12CCC(c1ccc(Cl)cc1)CC2 (stereo unspecified)	x	x	x	x	32	x
COc1ccc([N+](=O)[O-])c(S(=O)(=O)c2ccc(Cl)cc2)n1	94*	4	-22	12	36	0
CCOC(=O)N1CCN(Cc2cc(Cl)c3cccnc3c2O)CC1	x	73*	x	x	19	x
O=C(Nc1c(Cl)cc2c(c1Cl)Cc1cc([N+](=O)[O-])ccc1-2)C(Cl)Cl	95*	-20	20	-37	-26	-26
O=C(CCn1nnc(-c2cccs2)n1)NCc1cccs1	x	x	x	x	-2	x
Cc1cccc(N(C(=O)C(F)(F)F)C(C(=O)NC2CCCCC2)c2cccs2)c1 (stereo unspecified)	-7	-20	-10	11	-26	-2
COC1=CC(=O)c2nc(Cl)ccc2C1=O	98*	x	76*	59	49	64*
COc1cc(NC(=O)c2cc3c(Cl)nc4ccccc4c3s2)cc(OC)c1OC	94*	32	-8	1	-6	-3
O=C(Nc1nc(-c2ccccn2)cs1)c1cc(S(=O)(=O)N2CCOCC2)ccc1F	40	-7	-20	17	20	2
Cc1ccc(NC(=O)C2CCCN(c3nnc(-n4cccc4)s3)C2)c(C)c1 (stereo unspecified)	x	x	x	x	-11	x
O=C1CCCC/C1=C/Nc1cccc(C(F)(F)F)c1	-23	-8	-23	0	-7	-16
N#CC(c1ccc(Cl)cc1)c1ccc2c(C(F)(F)F)cc(C(F)(F)F)nc2n1 (stereo unspecified)	89*	92*	-2	76*	11	66*
CCCC(=O)OCCNc1cc(Sc2nc3ccccc3[nH]2)c2nonc2c1[N+](=O)[O-]	93*	-15	5	13	-7	0
CCOC(=O)/C(=C\c1ccc(OC(F)F)cc1)C1=Nn2c(nnc2-c2ccc(Cl)cc2)SC1	95*	56*	21	15	x	24
CC(=O)NC(c1ccccc1)c1cc([N+](=O)[O-])c2cccnc2c1O (stereo unspecified)	-11	-2	16	13	-17	-4
Cc1ccnc(N/N=C/c2ccccc2)n1	-54	-69	-102	-66	-59	-80
O=C1/C(=C/c2cccnc2)CCC/C1=C\c1cccnc1	x	3	x	x	74*	x
Cc1nc2ccccn2c1C(=O)N=Nc1c(O)n(CCC(C)C)c2ccccc12	86*	22	-9	-1	-7	-2
COc1cccc(N2CCN(c3ncnc4c3cnn4-c3ccc(C)cc3C)CC2)c1	91*	14	64	79*	69*	44
CCCCOc1ccccc1-c1ccccc1CN1[C@@H](C(C)C)COCCS1(=O)=O	13	12	-2	-24	20	16
Cn1c(/C(C#N)=C/c2ccc(-c3ccc(S(N)(=O)=O)cc3)o2)nc2ccccc21	28	21	-15	68*	-16	38
O=C1C=C(N2CCOCC2)c2ccccc2C1=O	97*	13	25	14	32	16
C=CCN1C(=O)[C@@H](CC(=O)NCc2ccccc2)[C@]2(C(=O)OCC)CCCCC/C=C/12	x	x	x	x	6	x
CC(C)CCc1noc(CN(C)CCC2CCOCC2)n1	-15	13	3	12	10	-1
COc1ccc(-n2c(SCC(=O)N(CC(C)C)CC(C)C)nnc2-c2ccncc2)cc1	x	x	x	x	-2	x
COC(=O)c1ccc(Cn2ccc3ccc(-c4ccc5ccn(Cc6ccc(OC)cc6)c5c4)cc32)cc1	x	x	x	x	-13	x
